Screens as filed in PubChem.
BAZ2B block: qHTS Assay for Inhibitors of BAZ2B; Bromodomain adjacent to zinc finger domain protein 2B (Homo sapiens), Q9UIF8; AlphaScreen BAZ2B-H3K14Ac peptide displacement; Potency, µM (top dose mostly 114 µM), inactives show top-dose activity change, negative = inhibition, actives largely listed as inhibitors; actives 4.4% (n = 360,000); AID 504333, 2011; further: on the % scale 0 is the no-effect control and ±100 the full control effect; nearly all actives have a fitted effect of over 60% in size
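AlphaScreen displacement of biotin-H3(5-23)K14Ac peptide (50 nM final) from BAZ2B (50 nM final) in PBS pH 7.4, 0.01% Tween-20; complex preformed 30 min RT, then compounds (top 110 uM) 30 min RT, beads 20 min dark.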
JMJD2A Tudor: qHTS Assay for Inhibitors of JMJD2A-Tudor Domain; Potency, µM (top dose mostly 114 µM), for the others: at the highest dose activity change, negative = inhibition, hits mostly inhibitors; AlphaScreen JMJD2A-Tudor / H3K4me3 peptide binding; actives 4.4% (n = 390,000); Lysine-specific demethylase 4A (Homo sapiens), O75164; further: on the % scale 0 is the no-effect control and ±100 the full control effect; nearly all actives have a fitted effect of over 50% in size
L3MBTL1 inh: qHTS Assay for the Inhibitors of L3MBTL1; actives 0.66% (n = 230,000); Potency, µM (top dose mostly 57.1 µM), without a hit: top-dose activity, negative = inhibition, hits mostly inhibitors; Lethal(3)malignant brain tumor-like protein 1 (Homo sapiens), Q9Y468; AlphaScreen L3MBTL1–H3K9me1 peptide binding; AID 485360, 2010; further: on the % scale 0 is the no-effect control and ±100 the full control effect; nearly all actives have a fitted effect of over 60% in size
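Displacement of a biotinylated histone H3(1-15) peptide monomethylated at Lys9 (75 nM) from L3MBTL1 (50 nM) was measured by AlphaScreen after a 30 min room-temperature compound incubation; cefsulodin titration served as intraplate control.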
HP1b binding inh: HTS for Inhibitors of HP1-beta Chromodomain Interactions with Methylated Histone Tails | AlphaScreen HP1-beta / biotin-H3K9me3 peptide binding | Potency, µM (top dose mostly 114 µM), inactives show at the top dose activity change, negative = inhibition, hits mostly inhibitors | actives 0.56% (n = 390,000); further: nearly all actives have a fitted effect of over 70% in size
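AlphaScreen: HP1-beta (50 nM) preformed 30 min with biotin-H3(1-18)K9me3 peptide (50 nM) in PBS pH 7.4, 0.01% Tween-20. Compound added for 30 min at RT, then streptavidin donor/nickel chelate acceptor beads (10 ug/mL) for 30 min.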
Sfp inh: qHTS Assay for Inhibitors of Bacillus subtilis Sfp phosphopantetheinyl transferase (PPTase) | Potency, µM, without a hit: largest response in the series, negative = inhibition, most hits filed as inhibitors | Biochemical Sfp PPTase activity, qHTS | 4'-phosphopantetheinyl transferase ffp (Bacillus subtilis), Q9F4F7 | actives 3.5% (n = 310,000);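 further: the enzyme is Sfp with the accession as filed and its product quenches rhodamine fluorescence; 0% = enzyme reaction without inhibitor and -100% = no enzyme wells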
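After 15 min at room temperature with compound, 15 nM Sfp received 5 uM rhodamine-CoA plus 12.5 uM BHQ-2-ybbR (50 mM Hepes pH 7.6, 10 mM MgCl2). Rate came from the fluorescence difference over 30 min, ex 525/em 598 nm.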
G9a inh: qHTS Assay for Inhibitors of Histone Lysine Methyltransferase G9a. Potency, µM (doses to about 102 µM), inactives show top-dose activity, negative = inhibition, hits mostly inhibitors. Histone-lysine N-methyltransferase EHMT2 (Homo sapiens), Q96KQ7. actives 8.8% (n = 350,000). G9a H3K9 monomethylation, AlphaScreen, 2 h; further: on the % scale 0 is the no-effect control and ±100 the full control effect; nearly all actives have a fitted effect of over 75% in size
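G9a (20 nM) preincubated 15 min RT with compounds, then 500 nM biotinylated H3K9 peptide and 20 uM SAM added; 2 h RT reaction. Monomethyl-H3K9 product detected by AlphaScreen with anti-H3K9me1 antibody, streptavidin donor and anti-rabbit IgG acceptor beads.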
Active calls of the source: *; ? = inconclusive; . = no result given; [ ] = dose if it differs, or a comment. Sampled rows, rich in hits. Any-hit rate of the full collection: about 12%. The call rests on the fitted dose curve; in most records, active means well fitted curve in the direction sought with a large enough effect; inconclusive means small, poorly fitted or top-dose-only effect, or another doubt; inactive means no such curve, though single readings can be large; an effect the other way counts as inactive or inconclusive. Potency means the concentration at half of the fitted maximal effect.

SMILES | BAZ2B block | JMJD2A Tudor | L3MBTL1 inh | HP1b binding inh | Sfp inh | G9a inh
Cc1ccc(/C=N/n2c(C3CCCCC3)n[nH]c2=S)o1 | -37% | 10µM* | -8% | ? | -29% | 2µM*
CCc1ccc(C(=O)CSc2nc(C)cc(=O)[nH]2)cc1 | -18% | -4% | 3% | -4% | -20% | -29%
CCOc1cc(C=NN2CCCCCC2)ccc1O | . | 50µM* | . | ? | . | .
COc1cccc([C@@H]2Oc3ccc(OC)cc3C(=O)[C@H]2OC(=O)NS(=O)(=O)c2ccc(F)cc2)c1 | . | . | . | . | -30% | .
CCOC(=O)C1CCN(C(=O)Cn2ncc3c4ccccc4n(Cc4ccc(F)cc4)c3c2=O)CC1 | -5% | -8% | . | 23% | . | 6%[59 µM]
Cc1ccc(CNn2cn[nH]c2=S)cc1 | . | 8.9µM* | . | 38% | . | .
COc1cc(CCC(=O)Oc2ccc(C(C)=O)cc2)cc(OC)c1OC | -4% | -5% | 0% | 33% | -4% | 71µM*
CCN(Cc1ccccc1)c1ccc(/C=N/NS(=O)(=O)c2cccc([N+](=O)[O-])c2)cc1 | ? | ? | -3% | ? | ? | 10µM*
Cc1ccc(NC(=S)NNC(C)(C)C)cc1 | -27% | -20% | -1% | 1% | 8% | 45µM*
Cc1ccc(C)c(Cn2c(=O)n(-c3ccc(F)cc3)c(=O)c3sc4ccccc4c32)c1 | -2% | -11% | . | 32% | . | -3%[59 µM]
Cc1cccc(Cc2c(C)nc3nc(SCC(=O)NCc4ccccc4)nn3c2C)c1 | -1% | -2% | . | 22% | . | 5%[59 µM]
N#Cc1c(/N=C/c2ccco2)sc2c1CCCCC2 | 35µM* | -19% | -24% | ? | 0% | ?
O=C(O)c1cc(Nc2cc(Cl)c3nonc3c2[N+](=O)[O-])ccc1O | ? | -32% | . | 9% | 45µM* | 35µM*
O=C(Nc1ccc(-c2ccco2)cc1)C1CCCN(Cc2ccc(CO)o2)C1 (centres undefined) | ? | ? | . | -13% | 45µM* | .
S=c1nc(-c2ccccc2)[nH]n1-c1ccccc1 | -37% | 22µM* | -1% | ? | 40µM* | ?
N#Cc1cccc(NC(=O)CSc2sc3c(O)cc(=O)[nH]c3c2C#N)c1 | ? | ? | . | -20% | ? | ?
Cc1ccc2c(c1)c1c(c(=O)n(-c3cccc(Cl)c3)c(=O)n1CC(=O)NCCC1=CCCCC1)n2C | 3% | -10% | . | 12% | . | 9%[59 µM]
CN(C)c1ccc(NC(=O)CN2CCN(CC(=O)Nc3ccc(Br)cc3)CC2)cc1 | -15% | -23% | . | 20%[57 µM] | . | 8.9µM*
COc1ccc(CNC(=O)Cn2c(=O)ccc3cc(S(=O)(=O)N4CCCC4)ccc32)cc1 | 1% | -15% | . | -22%[57 µM] | . | 6%[59 µM]
COc1ccccc1N1CCN(CC(=O)Nc2ccc(S(=O)(=O)N3CCCCCC3)cc2)CC1 | -7% | -28% | -12% | 22% | . | 5%[2.33 µM]
COc1ccc(/C=N/Nc2nnc(-c3ccccc3)c(=O)[nH]2)cc1 | ? | ? | 7% | 13% | 11% | ?
CCOC(=O)Cn1c(=O)n(-c2cccc(Cl)c2)c2nc(-c3ccccc3Cl)nc(C(N)=O)c21 | -17% | -34% | . | 17%[57 µM] | . | 2%[59 µM]
